# Targets with a hit are over-represented here; the source holds about 7,900 in all. About 0.6% of all pairs of compound and target were hits.
# Compound: CC[C@@H]1C(=O)N(C)c2cnc(Nc3ccc(C(=O)N[C@H]4CC[C@H](N5CCN(CC6CC6)CC5)CC4)cc3OC)nc2N1C(C)C [volasertib]
# Test: log2 fold change, soluble protein after heating vs DMSO (PISA); higher = thermal stabilisation; K562 cells, 10 uM, 30 min; active = over 0.2 and 3.5 SD of the protein, either way, in both replicates (recomputed)
# How it was run: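 Soluble protein was defined as the supernatant after 21,000xg for 90 min. It came from K562 cells at 2×10^6 cells/mL given 10 μM compound for 30 min, heated in aliquots for 3 min across 48°C-58°C, pooled, and extracted in PBS with 0.5% NP-40 at 4°C, and was quantified by TMTpro 16plex LC-MS/MS with equalised channel sums. Thermal stability against control samples, from duplicates, is reported as log2 fold change.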
# Chain of UniProt Q96MX0 (Q96MX0 whole entry, looked up): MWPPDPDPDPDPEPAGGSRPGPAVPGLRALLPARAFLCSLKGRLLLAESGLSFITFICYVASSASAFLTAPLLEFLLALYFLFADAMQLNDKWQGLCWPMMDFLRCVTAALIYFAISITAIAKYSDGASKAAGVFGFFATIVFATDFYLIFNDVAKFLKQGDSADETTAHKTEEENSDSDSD
# Chain of UniProt Q9UNS2 (Q9UNS2 whole entry, looked up): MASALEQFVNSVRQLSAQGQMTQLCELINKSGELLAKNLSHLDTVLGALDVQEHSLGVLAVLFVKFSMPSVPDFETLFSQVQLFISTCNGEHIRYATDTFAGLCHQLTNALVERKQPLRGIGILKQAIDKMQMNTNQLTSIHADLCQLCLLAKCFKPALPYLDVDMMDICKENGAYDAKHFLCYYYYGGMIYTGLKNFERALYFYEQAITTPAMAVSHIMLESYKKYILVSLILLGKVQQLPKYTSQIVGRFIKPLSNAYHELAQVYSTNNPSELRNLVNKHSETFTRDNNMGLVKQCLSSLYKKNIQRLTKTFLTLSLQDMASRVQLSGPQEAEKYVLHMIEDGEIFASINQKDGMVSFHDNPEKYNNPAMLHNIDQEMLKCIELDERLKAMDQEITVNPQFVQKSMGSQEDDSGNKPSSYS
# Chain of UniProt Q9BWU1 (Q9BWU1 whole entry, looked up): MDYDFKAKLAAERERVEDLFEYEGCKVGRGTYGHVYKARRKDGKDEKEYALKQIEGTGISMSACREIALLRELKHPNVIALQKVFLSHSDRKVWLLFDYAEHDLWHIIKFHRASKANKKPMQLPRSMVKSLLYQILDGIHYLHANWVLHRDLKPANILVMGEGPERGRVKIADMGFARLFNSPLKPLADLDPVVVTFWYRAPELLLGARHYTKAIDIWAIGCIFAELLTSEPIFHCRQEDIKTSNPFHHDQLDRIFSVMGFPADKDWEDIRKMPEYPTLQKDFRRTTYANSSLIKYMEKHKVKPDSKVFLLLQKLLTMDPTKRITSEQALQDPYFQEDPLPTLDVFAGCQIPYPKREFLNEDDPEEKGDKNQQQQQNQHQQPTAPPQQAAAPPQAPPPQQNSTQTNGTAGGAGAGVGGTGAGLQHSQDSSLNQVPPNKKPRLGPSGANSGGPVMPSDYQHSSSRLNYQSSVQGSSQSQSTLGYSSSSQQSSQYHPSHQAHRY
# Chain of UniProt O43529 (O43529 whole entry, looked up): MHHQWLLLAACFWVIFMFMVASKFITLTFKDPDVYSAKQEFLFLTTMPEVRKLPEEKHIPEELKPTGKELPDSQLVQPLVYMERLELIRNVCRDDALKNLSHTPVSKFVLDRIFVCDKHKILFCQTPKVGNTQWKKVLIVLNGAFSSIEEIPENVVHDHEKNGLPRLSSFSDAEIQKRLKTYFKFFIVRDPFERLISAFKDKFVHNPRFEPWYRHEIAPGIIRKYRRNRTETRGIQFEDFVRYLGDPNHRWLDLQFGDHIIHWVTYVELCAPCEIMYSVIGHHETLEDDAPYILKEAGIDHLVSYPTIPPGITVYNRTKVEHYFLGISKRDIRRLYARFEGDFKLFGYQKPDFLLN
# Chain of UniProt Q9BSQ5 (Q9BSQ5 whole entry, looked up): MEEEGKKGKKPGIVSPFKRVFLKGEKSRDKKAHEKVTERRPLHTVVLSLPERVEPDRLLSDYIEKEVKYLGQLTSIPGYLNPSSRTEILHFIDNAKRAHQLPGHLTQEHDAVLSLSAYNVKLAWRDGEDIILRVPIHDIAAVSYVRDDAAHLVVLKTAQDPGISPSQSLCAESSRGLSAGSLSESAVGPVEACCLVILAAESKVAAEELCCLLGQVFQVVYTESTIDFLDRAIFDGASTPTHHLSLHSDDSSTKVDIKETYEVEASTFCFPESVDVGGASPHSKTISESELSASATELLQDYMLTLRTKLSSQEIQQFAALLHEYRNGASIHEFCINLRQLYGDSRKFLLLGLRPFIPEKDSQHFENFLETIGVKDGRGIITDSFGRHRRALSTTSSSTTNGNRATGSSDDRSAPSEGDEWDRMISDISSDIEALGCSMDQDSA
# Chain of UniProt Q13111 (Q13111 whole entry, looked up): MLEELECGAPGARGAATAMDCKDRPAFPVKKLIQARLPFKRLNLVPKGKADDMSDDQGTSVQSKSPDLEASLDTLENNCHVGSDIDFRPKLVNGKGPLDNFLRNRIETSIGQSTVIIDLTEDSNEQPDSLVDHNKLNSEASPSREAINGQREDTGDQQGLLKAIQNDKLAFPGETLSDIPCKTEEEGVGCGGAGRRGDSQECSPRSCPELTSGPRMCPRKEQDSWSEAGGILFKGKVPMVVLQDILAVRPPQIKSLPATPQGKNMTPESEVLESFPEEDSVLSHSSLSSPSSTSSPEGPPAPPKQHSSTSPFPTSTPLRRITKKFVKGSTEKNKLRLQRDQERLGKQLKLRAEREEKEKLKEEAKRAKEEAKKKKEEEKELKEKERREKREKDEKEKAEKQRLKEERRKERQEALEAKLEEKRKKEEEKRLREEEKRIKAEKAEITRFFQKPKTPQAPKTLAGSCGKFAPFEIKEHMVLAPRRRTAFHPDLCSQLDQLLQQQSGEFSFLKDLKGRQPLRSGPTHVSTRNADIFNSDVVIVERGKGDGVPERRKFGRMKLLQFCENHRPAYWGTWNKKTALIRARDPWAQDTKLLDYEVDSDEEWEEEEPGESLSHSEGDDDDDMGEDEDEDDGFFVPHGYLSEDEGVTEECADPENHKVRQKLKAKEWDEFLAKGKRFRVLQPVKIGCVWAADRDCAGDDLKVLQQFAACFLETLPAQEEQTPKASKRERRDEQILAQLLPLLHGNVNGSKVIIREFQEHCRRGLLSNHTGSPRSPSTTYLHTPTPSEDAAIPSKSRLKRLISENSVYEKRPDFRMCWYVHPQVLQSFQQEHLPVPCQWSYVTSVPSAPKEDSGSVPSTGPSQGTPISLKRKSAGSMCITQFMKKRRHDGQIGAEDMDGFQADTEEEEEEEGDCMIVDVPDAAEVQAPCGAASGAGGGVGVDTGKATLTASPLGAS
# Chain of UniProt Q9Y2V0 (Q9Y2V0 whole entry, looked up): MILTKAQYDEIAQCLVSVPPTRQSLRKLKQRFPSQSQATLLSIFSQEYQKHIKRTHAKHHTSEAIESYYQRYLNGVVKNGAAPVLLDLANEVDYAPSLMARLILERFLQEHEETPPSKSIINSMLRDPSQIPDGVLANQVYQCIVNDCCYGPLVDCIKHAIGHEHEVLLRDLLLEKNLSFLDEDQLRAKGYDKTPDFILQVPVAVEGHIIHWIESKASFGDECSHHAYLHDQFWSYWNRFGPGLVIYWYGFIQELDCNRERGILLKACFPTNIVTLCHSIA
# Chain of UniProt Q9H9S4 (Q9H9S4 whole entry, looked up): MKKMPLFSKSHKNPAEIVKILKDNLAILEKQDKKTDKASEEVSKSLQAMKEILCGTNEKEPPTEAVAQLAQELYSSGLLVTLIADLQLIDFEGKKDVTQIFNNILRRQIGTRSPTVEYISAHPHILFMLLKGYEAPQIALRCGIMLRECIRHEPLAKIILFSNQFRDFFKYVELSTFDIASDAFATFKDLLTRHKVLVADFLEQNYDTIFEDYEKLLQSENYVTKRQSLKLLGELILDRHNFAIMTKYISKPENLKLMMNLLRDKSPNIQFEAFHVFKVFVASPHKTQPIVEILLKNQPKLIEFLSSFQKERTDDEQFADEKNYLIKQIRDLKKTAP
# Chain of UniProt Q7Z4R8 (Q7Z4R8 whole entry, looked up): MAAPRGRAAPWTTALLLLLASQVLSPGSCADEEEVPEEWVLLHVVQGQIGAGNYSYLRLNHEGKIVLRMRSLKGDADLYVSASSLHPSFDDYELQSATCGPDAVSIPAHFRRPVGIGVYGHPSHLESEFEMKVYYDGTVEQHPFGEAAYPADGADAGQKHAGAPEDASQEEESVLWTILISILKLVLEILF
# Chain of UniProt O60583 (O60583 whole entry, looked up): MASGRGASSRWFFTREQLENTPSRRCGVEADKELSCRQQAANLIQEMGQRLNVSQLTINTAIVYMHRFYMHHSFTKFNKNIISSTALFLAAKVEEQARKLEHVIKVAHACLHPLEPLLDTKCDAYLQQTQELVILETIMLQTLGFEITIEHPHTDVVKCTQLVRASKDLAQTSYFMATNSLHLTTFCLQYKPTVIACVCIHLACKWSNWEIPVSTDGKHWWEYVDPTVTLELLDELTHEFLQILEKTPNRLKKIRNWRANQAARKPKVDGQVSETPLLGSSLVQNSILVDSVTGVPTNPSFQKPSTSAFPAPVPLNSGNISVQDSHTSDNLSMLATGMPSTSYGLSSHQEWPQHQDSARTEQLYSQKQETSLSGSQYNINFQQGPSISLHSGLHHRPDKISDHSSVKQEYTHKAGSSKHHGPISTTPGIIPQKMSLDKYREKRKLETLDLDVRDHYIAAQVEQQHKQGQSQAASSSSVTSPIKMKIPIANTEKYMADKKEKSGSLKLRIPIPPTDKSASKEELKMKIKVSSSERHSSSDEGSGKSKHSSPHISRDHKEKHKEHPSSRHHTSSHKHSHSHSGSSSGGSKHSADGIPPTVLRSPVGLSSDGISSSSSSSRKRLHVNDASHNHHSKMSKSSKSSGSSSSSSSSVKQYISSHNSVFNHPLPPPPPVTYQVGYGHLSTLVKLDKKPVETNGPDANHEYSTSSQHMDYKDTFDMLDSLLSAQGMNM
# Chain of UniProt Q8WUD6 (Q8WUD6 whole entry, looked up): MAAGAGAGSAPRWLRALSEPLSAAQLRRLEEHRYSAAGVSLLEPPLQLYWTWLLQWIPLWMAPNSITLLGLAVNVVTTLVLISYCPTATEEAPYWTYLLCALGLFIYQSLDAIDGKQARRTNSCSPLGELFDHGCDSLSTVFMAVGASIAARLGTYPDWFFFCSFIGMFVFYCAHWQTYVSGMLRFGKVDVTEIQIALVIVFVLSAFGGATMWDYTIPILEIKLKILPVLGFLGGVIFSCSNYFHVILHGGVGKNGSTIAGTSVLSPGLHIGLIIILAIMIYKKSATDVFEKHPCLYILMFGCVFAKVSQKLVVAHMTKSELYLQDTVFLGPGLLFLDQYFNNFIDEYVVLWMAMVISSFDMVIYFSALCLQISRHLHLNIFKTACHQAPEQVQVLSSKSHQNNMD
# Chain of UniProt P24311 (P24311 whole entry, looked up): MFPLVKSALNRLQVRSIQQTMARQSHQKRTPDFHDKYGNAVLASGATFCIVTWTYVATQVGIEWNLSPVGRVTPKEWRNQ
row,Target,log2 fold change
1,CFAP36 isoform 2 (UniProt Q96G28),-0.433 (active)
2,CHPT1 (UniProt Q8WUD6),-0.228 (inactive)
3,CENPE (UniProt Q02224),0.137 (inactive)
4,C22orf39 (UniProt Q6P5X5),0.134 (inactive)
5,CASP10 isoform 4 (UniProt Q92851),-0.582 (active)
6,COPS3 isoform 2 (UniProt Q9UNS2),0.031 (inactive)
7,COX7B (UniProt P24311),0.024 (inactive)
8,CCM2 isoform 2 (UniProt Q9BSQ5),-0.412 (active)
9,CCNT2 (UniProt O60583),-0.096 (inactive)
10,CRTC1 isoform 2 (UniProt Q6UUV9),0.211 (inactive)
11,CDK5 (UniProt Q00535),-0.259 (active)
12,C15orf41 (UniProt Q9Y2V0),-0.188 (inactive)
13,CCDC167 (UniProt Q9P0B6),-0.12 (inactive)
14,C6orf120 (UniProt Q7Z4R8),-0.101 (inactive)
15,C9orf72 (UniProt Q96LT7),-0.089 (inactive)
16,C19orf54 (UniProt Q5BKX5),-0.06 (inactive)

row,Target,log2 fold change
1,CDK19 (UniProt Q9BWU1),-0.064 (inactive)
2,CASP9 (UniProt P55211),-0.629 (active)
3,CRTC3 (UniProt Q6UUV7),0.051 (inactive)
4,CIR1 (UniProt Q86X95),0.049 (inactive)
5,CDK8 (UniProt P49336),-0.039 (inactive)
6,CHAF1A (UniProt Q13111),-0.021 (inactive)
7,CORO2A (UniProt Q92828),-0.075 (inactive)
8,CSNK1D (UniProt P48730),-0.133 (inactive)
9,CDCA2 (UniProt Q69YH5),0.275 (inactive)
10,CMTM3 (UniProt Q96MX0),-0.088 (inactive)
11,CDK17 isoform 2 (UniProt Q00537),-0.079 (inactive)
12,CDKN1B (UniProt P46527),0.028 (inactive)
13,CAB39L (UniProt Q9H9S4),-0.054 (inactive)
14,CHST10 (UniProt O43529),-0.146 (inactive)
15,CLN8 (UniProt Q9UBY8),0.001 (inactive)

# Source: the supplement of paper PMC10849652
